# Data reported in publication PMC12820563, “FoxP3 forms a head-to-head dimer in vivo and stabilizes its multimerization on adjacent microsatellites”.
# In all, about 16,000 sequences were measured (“rpm ratio (pull-down/input)”: median about 0.5, highest 2% from about 5.5 on). Only a selection was taken, and the highest values are over-represented in it overall.
# Molecular target: T1, MBP-FoxP3dN (Mus musculus, UniProt Q99JB6 188-423)
# T1 sequence: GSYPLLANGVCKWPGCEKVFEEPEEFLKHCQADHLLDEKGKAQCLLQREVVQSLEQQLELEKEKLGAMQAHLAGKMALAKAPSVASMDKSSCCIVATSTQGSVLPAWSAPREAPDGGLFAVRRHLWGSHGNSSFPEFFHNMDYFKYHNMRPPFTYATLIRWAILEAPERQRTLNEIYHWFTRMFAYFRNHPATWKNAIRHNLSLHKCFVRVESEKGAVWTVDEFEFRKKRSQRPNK
# Experiment: PD-seq (MBP pull-down with sequencing); 20 mM Tris-HCl pH 7.5, 100 mM NaCl, 1.5 mM MgCl2, 0.4 uM protein, 0.1 uM dsDNA library, 30 min, room temperature, amylose pull-down; high values mean tight binding
# Conditions: protein: recombinant; tags: His6-MBP; chain copies: 2; dsDNA, one strand shown
# Summary of the method: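 Protein and DNA were mixed at 0.4 µM and 0.1 µM and held for 30 min at room temperature in Tris pH 7.5 buffer with NaCl and MgCl2; the protein was a His6-MBP-tagged, N-terminally truncated mouse FoxP3 or FoxP1 fragment from E. coli, and the DNA a Klenow-filled double-stranded degenerate library. Amylose resin captured the complexes, which were washed three times. Binding is read as reads-per-million enrichment of pull-down versus input after Illumina sequencing, with replicates pooled.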
row,Sequence,binding signal
1,GATGATTGTTCTCCCAGCTGATGAATTATGTATTTCGAGTAAACAAATTTTCCTAATCTTTCTGTTCAAGCGCCATCTAC,4.76 RPM ratio (pull-down/input)
2,GATGATTGTTCTCCCAGCTGATGAATTTTTCGCATCGAGTAAACAAATTTTCCTAATCTTTCTGTTCAAGCGCCATCTAC,0.898 RPM ratio (pull-down/input)
3,GATGATTGTTCTCCCAGCTGATGAATTTTTTGCTTCGAGTAAACAAATTTTCCTAATCTTTCTGTTCAAGCGCCATCTAC,0.306 RPM ratio (pull-down/input)
4,GATGATTGTTCTCCCAGCTGATGAATTCGCCAACTCGAGTAAACAAATTTTCCTAATCTTTCTGTTCAAGCGCCATCTAC,0.292 RPM ratio (pull-down/input)
5,GATGATTGTTCTCCCAGCTGATGAATTATGCAATTCGAGTAAACAAATTTTCCTAATCTTTCTGTTCAAGCGCCATCTAC,5.58 RPM ratio (pull-down/input)
6,GATGATTGTTCTCCCAGCTGATGAATTATGTATGTCGAGTAAACAAATTTTCCTAATCTTTCTGTTCAAGCGCCATCTAC,4.99 RPM ratio (pull-down/input)
7,GATGATTGTTCTCCCAGCTGATGAATTTGGTGCCTCGAGTAAACAAATTTTCCTAATCTTTCTGTTCAAGCGCCATCTAC,1.91 RPM ratio (pull-down/input)
8,GATGATTGTTCTCCCAGCTGATGAATTCTCGCATTCGAGTAAACAAATTTTCCTAATCTTTCTGTTCAAGCGCCATCTAC,5.82 RPM ratio (pull-down/input)
9,GATGATTGTTCTCCCAGCTGATGAATTTGTCATCTCGAGTAAACAAATTTTCCTAATCTTTCTGTTCAAGCGCCATCTAC,6.03 RPM ratio (pull-down/input)
10,GATGATTGTTCTCCCAGCTGATGAATTGAGTACTTCGAGTAAACAAATTTTCCTAATCTTTCTGTTCAAGCGCCATCTAC,0.524 RPM ratio (pull-down/input)
11,GATGATTGTTCTCCCAGCTGATGAATTAACAACTTCGAGTAAACAAATTTTCCTAATCTTTCTGTTCAAGCGCCATCTAC,0.722 RPM ratio (pull-down/input)
12,GATGATTGTTCTCCCAGCTGATGAATTGCCATCTTCGAGTAAACAAATTTTCCTAATCTTTCTGTTCAAGCGCCATCTAC,1.07 RPM ratio (pull-down/input)
13,GATGATTGTTCTCCCAGCTGATGAATTATTTGTGTCGAGTAAACAAATTTTCCTAATCTTTCTGTTCAAGCGCCATCTAC,2.76 RPM ratio (pull-down/input)
14,GATGATTGTTCTCCCAGCTGATGAATTTTGTATGTCGAGTAAACAAATTTTCCTAATCTTTCTGTTCAAGCGCCATCTAC,6.01 RPM ratio (pull-down/input)
15,GATGATTGTTCTCCCAGCTGATGAATTTCATTGGTCGAGTAAACAAATTTTCCTAATCTTTCTGTTCAAGCGCCATCTAC,1.11 RPM ratio (pull-down/input)
16,GATGATTGTTCTCCCAGCTGATGAATTGCAGCATTCGAGTAAACAAATTTTCCTAATCTTTCTGTTCAAGCGCCATCTAC,5.93 RPM ratio (pull-down/input)

row,Sequence,binding signal
1,GATGATTGTTCTCCCAGCTGATGAATTTTTGCTTTCGAGTAAACAAATTTTCCTAATCTTTCTGTTCAAGCGCCATCTAC,0.978 RPM ratio (pull-down/input)
2,GATGATTGTTCTCCCAGCTGATGAATTGCTTTCATCGAGTAAACAAATTTTCCTAATCTTTCTGTTCAAGCGCCATCTAC,1.04 RPM ratio (pull-down/input)
3,GATGATTGTTCTCCCAGCTGATGAATTATTTTTGTCGAGTAAACAAATTTTCCTAATCTTTCTGTTCAAGCGCCATCTAC,0.947 RPM ratio (pull-down/input)
4,GATGATTGTTCTCCCAGCTGATGAATTGATCGACTCGAGTAAACAAATTTTCCTAATCTTTCTGTTCAAGCGCCATCTAC,0.33 RPM ratio (pull-down/input)
5,GATGATTGTTCTCCCAGCTGATGAATTTTAAGCATCGAGTAAACAAATTTTCCTAATCTTTCTGTTCAAGCGCCATCTAC,0.881 RPM ratio (pull-down/input)
6,GATGATTGTTCTCCCAGCTGATGAATTTGTTTCCTCGAGTAAACAAATTTTCCTAATCTTTCTGTTCAAGCGCCATCTAC,5.92 RPM ratio (pull-down/input)
7,GATGATTGTTCTCCCAGCTGATGAATTAGGCTGATCGAGTAAACAAATTTTCCTAATCTTTCTGTTCAAGCGCCATCTAC,0.537 RPM ratio (pull-down/input)
8,GATGATTGTTCTCCCAGCTGATGAATTATTATTGTCGAGTAAACAAATTTTCCTAATCTTTCTGTTCAAGCGCCATCTAC,2.61 RPM ratio (pull-down/input)
9,GATGATTGTTCTCCCAGCTGATGAATTTGGGTCATCGAGTAAACAAATTTTCCTAATCTTTCTGTTCAAGCGCCATCTAC,0.724 RPM ratio (pull-down/input)
10,GATGATTGTTCTCCCAGCTGATGAATTTCCTCCCTCGAGTAAACAAATTTTCCTAATCTTTCTGTTCAAGCGCCATCTAC,0.223 RPM ratio (pull-down/input)
11,GATGATTGTTCTCCCAGCTGATGAATTGAATGTGTCGAGTAAACAAATTTTCCTAATCTTTCTGTTCAAGCGCCATCTAC,1.26 RPM ratio (pull-down/input)
12,GATGATTGTTCTCCCAGCTGATGAATTCTGCGCCTCGAGTAAACAAATTTTCCTAATCTTTCTGTTCAAGCGCCATCTAC,2.3 RPM ratio (pull-down/input)
13,GATGATTGTTCTCCCAGCTGATGAATTTAGGGCTTCGAGTAAACAAATTTTCCTAATCTTTCTGTTCAAGCGCCATCTAC,0.514 RPM ratio (pull-down/input)
14,GATGATTGTTCTCCCAGCTGATGAATTGTGTTTGTCGAGTAAACAAATTTTCCTAATCTTTCTGTTCAAGCGCCATCTAC,8.45 RPM ratio (pull-down/input)
15,GATGATTGTTCTCCCAGCTGATGAATTTAGCCCATCGAGTAAACAAATTTTCCTAATCTTTCTGTTCAAGCGCCATCTAC,1.28 RPM ratio (pull-down/input)
16,GATGATTGTTCTCCCAGCTGATGAATTTTATTGATCGAGTAAACAAATTTTCCTAATCTTTCTGTTCAAGCGCCATCTAC,5.5 RPM ratio (pull-down/input)
